This note sets out measurements from PubChem BioAssay (NCI).

Compounds without any hit were thinned out: in the full panel of roughly 83,000, 20% have a hit.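 Method: cells in 96-well plates; compound added at one concentration; 48 h incubation; percent growth measured; values under 10 scored active.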 A number with no mark means an inactive call. The source made the active and inactive calls.

Assay in all cases: NCI-60 one-dose screen, 48 h (100 = growth as untreated, 0 = no growth, -100 = all killed)
The test system of experiment [1] is HCT-15 colon. Particulars: 10 µM.
Experiment [2] has as its system HT29 colon. Particulars: 10 µM.
Experiment [3] has as its system SNB-75 CNS. Particulars: 10 µM.
Experiment [4] has as its system SNB-19 CNS. Particulars: 10 µM.
Experiment [5] concerns U251 CNS. Particulars: 10 µM.
Experiment [6] concerns PC-3 prostate. Particulars: 10 µM.
The test system of experiment [7] is SK-MEL-5 melanoma. Particulars: 10 µM.
The test system of experiment [8] is UACC-62 melanoma. Particulars: 10 µM unless noted.
The subject of experiment [9] is LOX IMVI melanoma. Particulars: 10 µM.
The subject of experiment [10] is SK-MEL-28 melanoma. Particulars: 10 µM.
The subject of experiment [11] is SK-MEL-2 melanoma. Particulars: 10 µM.
Experiment [12] concerns EKVX NSCLC. Particulars: 10 µM.
The test system of experiment [13] is SN12C renal. Particulars: 10 µM.
The test system of experiment [14] is UO-31 renal. Particulars: 10 µM.
In experiment [15] the test system is TK-10 renal. Particulars: 10 µM unless noted.
Experiment [16] has as its system ACHN renal. Particulars: 10 µM.
Experiment [17] relates to CAKI-1 renal. Particulars: 10 µM.
Experiment [18] deals with A498 renal. Particulars: 10 µM.
Experiment [19] concerns CCRF-CEM leukemia. Particulars: 10 µM.
Experiment [20] relates to MOLT-4 leukemia. Particulars: 10 µM.

As to `OC(c1ccccn1)C(O)c1ccccn1` (stereo not given), the growth in experiment [1] is 97.6%; in experiment [2], 106%; in [3], 89.9%; in [4], 99.3%; in experiment [5] it was 109%; in experiment [6] it was 102%. Also, the growth is 106% in experiment [7]; 95.6% in experiment [8]; 96% in experiment [9]; 113% in experiment [10]; 108% in [11]; 124% in experiment [12]. Besides, the growth in [13] was 91.5%; in experiment [14], 89%; in experiment [15], 108%; in experiment [16], 98.2%; in experiment [17], 116%; in experiment [18], 95.9%. For the same compound, the growth in experiment [19] was 104%; in experiment [20], 95.1%.

In the case of `Cc1cc(C)c(N)c(S(=O)(=O)O)c1`, the growth in [1] was 100%; in experiment [2], 103%; in experiment [3], 101%; in experiment [4], 96.5%; in experiment [5], 98.2%; in experiment [6], 96.6%. Moreover, the growth in experiment [7] is 98.7%; in [8], 93.1%; in experiment [9], 93.9%; in experiment [10], 132%; in [11], 93.6%; in experiment [12], 101%. Further, the growth in [13] was 97.7%; in experiment [14] it was 76.2%; in [15], 105%; in experiment [16] it was 96.6%; in experiment [17], 91.3%; in [18] it was 142%. Besides, the growth was 86% in [19] and 113% in [20].

`CCNc1nc2c(cnn2C)c(=O)[nH]1`: the growth was 122% in experiment [1]; 96.2% in experiment [2]; 88.6% in [3]; 109% in experiment [4]; 97.8% in experiment [5]; 99% in [6]. For the same compound, the growth was 96.7% in experiment [7]; 107% in experiment [8]; 95% in experiment [9]; 118% in experiment [10]; 103% in experiment [11]; 99.4% in experiment [12]. Besides, the growth was 103% in [13]; 85.7% in [14]; 104% in experiment [15]; 107% in experiment [16]; 93.9% in [17]; 97.1% in experiment [18]. Besides, the growth was 93.9% in [19] and 102% in [20].

Take `COC(=O)Nc1nc2ccc(C(=O)c3ccc(F)cc3)cc2[nH]1`: the growth is 5.81% (active) in [1]; 7.47% (active) in experiment [2]; 31% in experiment [3]; 33.5% in experiment [4]; 14.3% in experiment [5]; 2.25% (active) in experiment [6]. The growth in experiment [7] was 13.6%; in experiment [8], 36%; in [9], 28.4%; in [10], 54.2%; in experiment [11], -20.1% (active); in [12], 36.7%. The growth in [13] was 29.8%; in experiment [14], 1.98% (active); in experiment [15], 17.3%; in [16], 33.2%; in [17], 15.2%; in experiment [18] it was 7.59% (active). Further, the values for the growth in experiment [19] and in experiment [20] were -46% (active) and -27% (active), respectively.

`CC1CC(O)CC(C)(C)C1` (stereo not given): the growth was 100% in [1]; 99.9% in experiment [2]; 94% in experiment [3]; 104% in experiment [4]; 101% in [5]; 94.8% in experiment [6]. The growth was 104% in experiment [7]; 92.4% in experiment [8]; 102% in experiment [9]; 112% in experiment [10]; 105% in experiment [11]; 98.8% in experiment [12]. Further, the growth in experiment [13] was 104%; in [14] it was 85.6%; in experiment [15], 102%; in experiment [16], 107%; in experiment [17], 98.9%; in [18] it was 98.7%. Besides, the values for the growth in [19] and in experiment [20] were 96.4% and 100%, respectively.

As to `CC(=O)c1cc2c(cc1F)C(C)(C)CCC2(C)C`, the growth in experiment [1] is 100%; in experiment [2], 106%; in experiment [3] it was 84.8%; in [4] it was 102%; in experiment [5], 104%; in experiment [6] it was 95.6%. Besides, the growth in experiment [7] is 102%; in experiment [8], 97.1%; in experiment [9] it was 96%; in [10] it was 107%; in experiment [11], 104%; in experiment [12], 111%. Besides, the growth in experiment [13] was 98.5%; in experiment [14] it was 80%; in experiment [15] it was 109%; in experiment [16], 91.9%; in [17] it was 112%; in experiment [18], 92.6%. Moreover, the growth in experiment [19] was 120%; in experiment [20] it was 89.1%.

Take `Cc1nc2ccccc2c2nnc(SCC(=O)N(Cc3ccccc3)c3ccccc3)n12`: the growth in experiment [1] is 90.4%; in [2], 96.1%; in experiment [3], 90.4%; in [4] it was 102%; in experiment [5], 98%; in experiment [6], 84.1%. Besides, the growth was 45.1% in experiment [7]; 84.7% in [8]; 91.6% in [9]; 109% in experiment [10]; 51.2% in experiment [11]; 76.6% in experiment [12]. Also, the growth in experiment [13] is 100%; in experiment [14], 89%; in experiment [15], 189%; in [16] it was 92.8%; in experiment [17], 71.3%; in [18] it was -16.6% (active). In addition, the growth is 85.4% in experiment [19] and 93.1% in experiment [20].

Turning to `CC(=O)OCC(=O)[C@@]1(O)CC[C@H]2[C@@H]3CC[C@@H]4C[C@H](O)CC[C@]4(C)[C@H]3C(=O)C[C@@]21C`, the growth in experiment [1] was 106%; in [2], 117%; in [3], 88.6%; in experiment [4] it was 111%; in [5], 102%; in experiment [6], 95.5%. Also, the growth was 97.1% in experiment [7]; 103% in [8]; 101% in experiment [9]; 121% in [10]; 101% in [11]; 98.4% in experiment [12]. The growth in experiment [13] is 102%; in [14], 96.3%; in experiment [15], 110%; in [16] it was 107%; in experiment [17], 89.4%; in experiment [18], 91.8%. Further, the growth in [19] was 74%; in experiment [20], 79.8%.
